esBAF inh = SWI/SNF esBAF complex inhibition | mouse ES cells, Bmi1-luciferase knock-in reporter, 24 h; 100% = twice the neutral-well signal | AID 602393 | actives 2% (n = 350,000) | reporter increase, % at 12.5 µM; in the data active = activation above about 40%; inconclusive = no clear call, values can overlap the other calls;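 also: 0% = median of the plate's neutral control wells and 100% = double that signal; a rise in the Bmi1 reporter signal indicates esBAF inhibition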
Wnt act = activators of Wnt/beta-catenin signaling; Wnt/beta-catenin reporter cell assay, activator, plate reader; activation, % at 9.35 µM; actives 1.2% (n = 300,000); AID 743398; in the data active = activation above about 30%, passing the limit was not always enough; inconclusive = no clear call, values can overlap the other calls;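 also: 0% = neutral control wells and 100% = positive control wells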
MITF act = activators of MITF-driven TRPM1 promoter activity in SK-MEL-5 cells. AID 588334. SK-MEL-5 TRPM1-promoter luciferase, 24 h; % of positive control, neutral wells = 0. actives 0.75% (n = 300,000). activation, % at 12.5 µM;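 active = mean activation of at least 80% with every replicate also reaching 80%; inconclusive = mean reaches 80% but some replicate falls short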;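 also: 0% = neutral control wells and 100% = parthenolide positive control wells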
GAA850 FXN act = activators of GAA850 frataxin (FXN) promoter | actives 0.56% (n = 360,000) | activation, % at 6 µM | HEK293 lucGAA850 FXN promoter luciferase reporter, 24 h; percent of 10 µM SAHA response;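 active = activation above the average of all compounds screened plus 3 SD, cutoff fixed separately per campaign, cut at about 7.5% in these data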;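 also: 0% = DMSO wells and 100% = 10 µM SAHA wells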
Numbers without * were called inactive; ? = inconclusive; / = not tested or not shown. Shown are actives, neighbours in structure and some others; about 2.8% of the full set was active somewhere.

SMILES	esBAF inh	Wnt act	MITF act	GAA850 FXN act
COc1cccc(-c2cc(C(=O)NCc3cccs3)no2)c1	72*	3	134*	3
COc1ccc(NC(=O)N(C)C[C@H]2Oc3ncc(C#C[C@H](C)O)cc3C(=O)N([C@@H](C)CO)C[C@H]2C)cc1	0	/	/	/
CSCCC(NC(=O)c1ccco1)C(=O)NCC1CCCCC1 (stereo unspecified)	7	5	-6	0
CC(c1ccco1)N(C(=O)COc1ccc(Cl)cc1Cl)c1ccccn1 (stereo unspecified)	27	18	105*	0
Cc1ccccc1S(=O)(=O)N(C)C[C@H]1OCc2ccccc2-c2c(n(C)c3ccccc23)C(=O)N([C@H](C)CO)C[C@@H]1C	-3	/	/	/
O=C1CCCC(O)=C1N=Nc1ccc2c(c1)OCO2	/	46*	19	5
O=C(Nc1cccc(Cl)c1)c1cc(-c2ccco2)on1	1	27	-7	1
Cc1ccc(-c2noc(COc3ccccc3C)n2)cc1	36	9	/	1
Cc1ccc2c(c1)sc1nc(=O)n(-c3cccc(Cl)c3)c(=O)n12	69*	/	103*	4
O=C(O)C[C@H]1C[C@@H]2c3cc(NC(=O)NC4CCCC4)ccc3O[C@@H]2[C@H](CO)O1	-5	/	/	/
CN(Cc1ccccc1)S(=O)(=O)c1ccc(Cl)c(C(=O)NCCCN2CCCC2=O)c1	-3	-2	-31	1
C[C@H]1CN([C@@H](C)CO)C(=O)c2cc(NC(=O)C3CC3)ccc2O[C@H]1CN(C)Cc1ccccc1	-2	/	/	/
Cc1ccc(OCC(=O)Nc2cc(NC(=O)COc3ccc(C)c(C)c3)cc(C(=O)O)c2)cc1C	13	8	/	-1
Cc1cccc2c(N=Nc3ccccc3)c(O)[nH]c12	/	45*	65	3
O=C(Cc1ccccc1F)Nc1ccc(SC(F)F)cc1	/	23	103*	3
O=C(Nc1sc2c(c1C(=O)O)CCCCC2)c1ccccc1	/	10	60	-4
Cc1nc(CSc2nnc(N)s2)cs1	/	-1	-1	1
O=C(COc1ccc(Br)cc1Cl)NC(=O)NC1CCCC1	51*	38*	93*	4
Cc1ccccc1OCC(=O)Nc1cccc(Cl)c1C	21	6	9	0
C[C@@H]1CN([C@H](C)CO)C(=O)c2cc(NC(=O)Nc3ccc(C(F)(F)F)cc3)ccc2O[C@H]1CN(C)CC1CCCCC1	-3	/	/	/
Cc1noc(C)c1S(=O)(=O)Nc1ccc2c(c1)C(=O)N([C@H](C)CO)C[C@H](C)[C@H](CN(C)Cc1ccncc1)O2	5	/	/	/
O=C(c1ccco1)N1CCN(Cc2c(Cl)cccc2Cl)CC1	59*	9	74	3
COc1ccc(NC(=O)Nc2ccc3c(c2)C(=O)N([C@H](C)CO)C[C@@H](C)[C@H](CN(C)S(C)(=O)=O)OCCCC[C@H](C)O3)cc1	9	/	/	/
COC1CCN(C(=O)c2cc(COc3cc(C)ccc3C)on2)CC1	29	14	/	1
COc1ccc(-c2nnn(-c3cc(Cl)cc(Cl)c3)c2N)cc1	/	0	17	-1
SMILES	esBAF inh	Wnt act	MITF act	GAA850 FXN act
O=C(CNC(=O)c1ccccc1)OCC(=O)N1N=C(c2ccc(Cl)cc2)CC1c1ccco1 (stereo unspecified)	/	41*	4	0
O=C(Nc1ccc(F)c(Cl)c1)c1cc(C2CCCN(S(=O)(=O)c3ccccc3)C2)on1 (stereo unspecified)	10	-2	/	-2
Cc1ccc(-c2noc(-c3ccccc3C(=O)N3CCN(C)CC3)n2)cc1	64*	-4	/	4
O=C(COc1ccc2ccccc2c1Br)N1CCCCC1	76*	/	40	6
CC(=O)Nc1ccc(OC/C=C(\C)Cl)cc1	55*	/	29	3
NNC(=O)c1ccc(COc2ccc3ccccc3c2)cc1	/	33*	30	-2
C[C@H](CO)N1C[C@H](C)[C@@H](CN(C)S(C)(=O)=O)Oc2ccc(NS(C)(=O)=O)cc2CC1=O	8	/	/	/
O=C(CCc1ccccc1)Nc1ccc(N2CCCCC2)cc1	50*	/	67	5
Cc1cccc(OCC(=O)Nc2cccc(O)c2)c1	23	34*	/	-3
COc1cccc(C(O)c2nc(-c3ccc(N(C)C)cc3)cs2)c1 (stereo unspecified)	45*	19	/	5
O=C(CCN1CCCCC1)NCC[C@H]1CC[C@H](NC(=O)C2CCOCC2)[C@@H](CO)O1	-3	/	/	/
COc1ccc(CNC(=O)C(c2ccncc2)N(C(=O)Cc2cccs2)c2ccc(C)cc2)cc1 (stereo unspecified)	130*	/	1	0
C[C@H](CO)N1C[C@H](C)[C@@H](CN(C)CC2CC2)Oc2c(NC(=O)NC3CCCCC3)cccc2C1=O	-9	/	/	/
CCN(C[C@H]1N[C@@](C)(C(=O)OC)[C@H]2C(=O)N(Cc3ccccc3)C(=O)[C@@H]12)C(=O)Nc1ccccc1	0	4	0	7

Bioassay records as filed in PubChem.
